This is a sample that favours compounds with a hit; in the whole collection about 2.8% have one here.
sPLA2-III inh = Blocks human group III sPLA2 activity | Q9NZ20 | 370,000 tested, 0.56% active | inhibition, % at 12.2 µM | QFRET BODIPY PC-A2 liposome hydrolysis, fluorescence;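 active = inhibition above mean plus 3 SD of compounds lying within the high and low control bounds, cut at about 19% in these data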;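 also: 0% = median of test compound wells and 100% = no enzyme DMSO wells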
Target sequence (Q9NZ20 whole entry, looked up): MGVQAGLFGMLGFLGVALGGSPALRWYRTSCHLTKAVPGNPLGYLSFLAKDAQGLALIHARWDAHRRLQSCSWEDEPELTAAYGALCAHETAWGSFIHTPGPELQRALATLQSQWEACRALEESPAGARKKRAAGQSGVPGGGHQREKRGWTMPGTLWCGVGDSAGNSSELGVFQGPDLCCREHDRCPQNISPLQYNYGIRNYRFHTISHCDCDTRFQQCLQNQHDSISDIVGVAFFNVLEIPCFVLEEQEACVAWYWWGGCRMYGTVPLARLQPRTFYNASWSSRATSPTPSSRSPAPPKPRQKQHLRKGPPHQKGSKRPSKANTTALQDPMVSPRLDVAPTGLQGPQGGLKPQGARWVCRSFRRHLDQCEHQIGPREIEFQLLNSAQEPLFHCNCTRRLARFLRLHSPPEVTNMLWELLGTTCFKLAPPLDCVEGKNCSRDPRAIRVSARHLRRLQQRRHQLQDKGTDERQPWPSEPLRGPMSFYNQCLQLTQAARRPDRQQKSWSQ
MsrA inh = bovine MsrA inhibition. AID 651718. inhibition, % at 15.5 µM. 360,000 tested, 0.75% active. purified bovine MsrA, absorbance read-out; in the data active = inhibition above about 4.5%;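 also: 0% = vehicle wells with enzyme and 100% = reference inhibitor wells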
rCAG binder-1 = molecules binding r(CAG) RNA repeats; r(CAG) RNA repeat, TO-PRO-1 dye displacement fluorescence; 370,000 tested, 1.3% active; inhibition, % at 3 µM;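 active = inhibition above the plate cutoff, the mean of all test compounds on that plate plus 3 SD, cut at about 35% in these data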;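 also: 0% = DMSO alone and 100% = 100 µM mitoxantrone as full dye displacement; higher means more dye released from RNA so lower well fluorescence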
bovine MsrA act = bovine methionine sulfoxide reductase A activation; activation, % at 10.6 µM; 360,000 tested, 0.3% active; purified bovine MsrA, absorbance read-out; AID 602163; in the data active = activation above about 7.5%;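 also: 0% = vehicle and 100% = reference activator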
rCAG bind conf = r(CAG) RNA repeat binding, confirmation; 4,300 tested, 70% active; shares compounds with rCAG binder-1; TO-PRO-1 dye displacement fluorescence; inhibition, % at 3 µM;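 active = inhibition above a per-plate cutoff, the mean inhibition of sample wells plus 3 SD, cut at about 35% in these data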;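 also: loss of TO-PRO-1 fluorescence as compound displaces dye from 1x1 AA loop RNA; 0% = DMSO only wells and 100% = 100 µM mitoxantrone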
dCAG dye counter = DNA CAG dye complex inhibition counter-screen. 4,300 tested, 94% active. AID 652068. d(CAG) DNA oligo TO-PRO-1 dye displacement, fluorescence. shares compounds with rCAG binder-1. inhibition, % at 3 µM;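 active = inhibition above its plate's cutoff, the mean test-well inhibition plus 3 SD, cut at about 4.8% in these data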;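 also: 0% = DNA dye mix with DMSO and 100% = 100 µM mitoxantrone; hits displace the dye from DNA and so lower well fluorescence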
DNA CAG DR = counter-screen for rCAG binders: inhibitors of DNA CAG TO-PRO-1 complex. shares compounds with rCAG binder-1. DNA CAG/GTC duplex TO-PRO-1 dye displacement fluorescence. IC50, µM. 250 tested, 20% active. AID 686960; in the data active = IC50 below about 10 µM
dCAG DNA bind = DNA CAG dye complex inhibition, late stage dose response; AID 720649; d(CAG) DNA duplex TO-PRO-1 dye displacement, fluorescence; IC50, µM; 30 tested, 80% active; shares compounds with rCAG binder-1
rCAG binder-2 = molecules binding r(CAG) RNA repeats, late stage dose response; AID 720651; r(CAG) RNA TO-PRO-1 dye displacement, fluorescence; IC50, µM; shares compounds with rCAG binder-1; 30 tested, 100% active
The depositor's hits bear a star; i = inactive; / = no result given. Unless noted, no rule for the calls is given here.

SMILES	sPLA2-III inh	MsrA inh	rCAG binder-1	bovine MsrA act	rCAG bind conf	dCAG dye counter	others
CC(/C=C1\SC(=S)N(C(C(=O)O)C(C)C)C1=O)=C\c1ccccc1 (stereo not drawn)	-12	1	72*	-3	75*	31*	DNA CAG DR=i
Cc1ccc(S(=O)(=O)N2[C@@H](c3ccc(C(C)C)cc3)C(C(=O)O)=C[C@H]2C(C)(C)C)cc1	-23	1	69*	-7	59*	23*
COc1cc2c3c(c1)C(C)=CC(C)(C)N3C(=O)C2=O	10	0	1	-3	/	/
COc1cc(C(=O)NCC(=O)N/N=C/c2ccc(-c3ccc([N+](=O)[O-])cc3)o2)cc(OC)c1OC	5	2	11	-2	/	/
Cc1nnc(SCC(=O)Nc2sc3c(c2C#N)CCCC3)[nH]c1=O	3	1	30	0	/	/
CC1CCCC(NC(=O)COC(=O)COc2ccccc2Cl)C1C (stereo not drawn)	-3	0	-6	-3	/	/
O=C1c2ccccc2C(=O)c2c(O)c(O)cc(O)c21	7	1	42*	-13	60*	32*
O=C(O)c1ccccc1Nc1cccc(OCc2ccc3ccccc3n2)c1	-39	0	70*	-2	71*	31*	DNA CAG DR=i
CCCC[C@@H]1C=C(C(=O)O)[C@H](c2ccc(CC)cc2)N1S(=O)(=O)c1ccc(C)cc1	-22	-1	66*	-7	49*	15*
Cc1cc(NS(=O)(=O)c2ccc(NC(=O)C(C)Oc3cc(C)c(Cl)c(C)c3)cc2)no1 (stereo not drawn)	-48	-1	69*	-2	66*	28*
COc1ccccc1C(=O)CN1C(=O)NC2(CCCCCC2)C1=O	17	1	2	-1	/	/
COc1cc(NC(=O)Nc2nc(C(N)CCc3ccccc3)cs2)cc(OC)c1OC (stereo not drawn)	-7	-2	35*	-2	30	2
O=C(O)CCN1C(=O)/C(=C\c2cccc(OCC(=O)Nc3ccc(Cl)cc3)c2)SC1=S	-22	1	71*	-6	82*	43*
Cc1nc2c(C(=O)NCCC(C)C)c[nH]n2c(=O)c1Cl	-26	0	37*	-7	36*	8.2*
Cc1ccc(C(C)C)c(OCC(=O)NS(=O)(=O)c2ccc(Cl)cc2)c1	-27	1	51*	-4	36*	7.0*
O=C(O)CN1C(=O)/C(=C\c2cc(Br)ccc2OCc2ccc(F)cc2)SC1=S	-37	1	81*	-6	89*	61*
COC(=O)C1(C)NC(c2ccc(F)cc2)C2C(=O)N(c3ccc(C)cc3)C(=O)C21 (stereo not drawn)	-4	1	3	-1	/	/
O=C(O)c1ccc(-n2cccc2/C=N\NC(=O)c2cc3cc(Br)ccc3o2)cc1	-22	3	50*	-6	46*	15*
CC(C)C(N)c1csc(NC(=O)Nc2cccc(C(F)(F)F)c2)n1 (stereo not drawn)	13	-2	42*	0	45*	4	DNA CAG DR=>30
O=C(N/C(=C\c1ccc([N+](=O)[O-])cc1)C(=O)N1CCCCC1)c1ccc(Br)o1	-2	1	-2	-2	/	/
CCCCCCCCN1[C@@H](CC(=O)O)c2ccc(C(F)(F)F)cc2S1(=O)=O	-18	-1	52*	1	29	4
O=C(O)/C(=C\c1ccc(Br)cc1)c1ccc(S(=O)(=O)N2CCCCC2)s1	-21	2	47*	-5	67*	25*	DNA CAG DR=i;dCAG DNA bind=8.3*;rCAG binder-2=2.8*
COc1ccc(-c2cc(-c3ccccc3)nc(SC(C)C(=O)O)c2C#N)cc1 (stereo not drawn)	-23	2	71*	-2	76*	38*
Cc1ccc(S(=O)(=O)N2CCN(C(=O)C(C)Cn3cncn3)CC2)cc1C (stereo not drawn)	0	0	-4	-2	/	/
COc1ccc(NC(=O)CSc2nnc(-c3cnccn3)n2C)cc1OC	-1	0	-2	-1	/	/
SMILES	sPLA2-III inh	MsrA inh	rCAG binder-1	bovine MsrA act	rCAG bind conf	dCAG dye counter	others
O=C(O)c1cccc(NC(=S)N/N=C/c2cccc(O)c2)c1	-3	1	4	-1	/	/
Cc1nnc(NC(=O)c2cc(-c3ccco3)nc3ccccc23)s1	1	3	37*	-7	18	8.7*
CCn1c(-c2ccc3ncccc3c2)n[nH]c1=S	7	1	0	-1	/	/
COc1cccc(CNC(=O)C2CCN(c3ncnc4c3nc3n4CCCCC3)CC2)c1	4	1	-3	-2	/	/
Cc1c([N+](=O)[O-])cc(C(=O)N2CCOCC2)cc1[N+](=O)[O-]	5	0	-1	-6	/	/
CC(C)NC(=O)c1nn(C)c2ccccc12	11	0	-3	-2	/	/
COC(=O)CSc1nc(N2CCCCC2)c2c(c1C#N)CCCC2	-1	0	1	-7	/	/
O=C1/C(=C\c2cc([N+](=O)[O-])ccc2O)SC(=S)N1Cc1ccc(Cl)cc1	-16	-2	54*	-1	87*	74*
COc1ccc(-c2nc(/C=C3\C(C)=Nc4ccccc43)c(O)o2)cc1	-9	1	52*	-6	35*	20*
CCOC(=O)N/N=C/c1cc(OC)c(O)c(OC)c1	5	0	2	-9	/	/
CS(=O)(=O)Nc1ccc(C(=O)CC(=O)Nc2ccc([N+](=O)[O-])cc2)cc1	-22	4	37*	-12	14	9.4*
O=C(NCC(c1ccco1)N1CCc2ccccc21)c1c(F)cccc1F (stereo not drawn)	12	-1	-2	-2	/	/
NC(CCc1ccccc1)c1csc(NC(=O)Nc2cccc(C(F)(F)F)c2)n1 (stereo not drawn)	16	0	40*	-5	22	3
CCCc1ccc(OCCNC(=O)C2CCCCC2)cc1	1	1	-3	-3	/	/
O=C(O)CN1C(=O)/C(=C\c2ccccc2OCc2ccc(F)cc2)SC1=S	-33	2	84*	-10	72*	31*	DNA CAG DR=i
O=C(Nc1ccc(N2C(=O)C3C4C=CC(C4)C3C2=O)cc1)Nc1nnc(C(F)(F)F)s1 (stereo not drawn)	-38	0	55*	4	40*	16*
[N-]=C=C1C(=S)NC(=O)[C@H]([n+]2ccccc2)[C@H]1c1ccc(Cl)cc1	-11	0	44*	-1	64*	28*
CCN(C(=O)CSc1nc2cc(C(=O)O)ccc2c(=O)n1Cc1ccccc1)c1ccccc1	-5	0	38*	-1	53*	16*

From PubChem BioAssay
